Experimental findings from article PMC5700166 are described below.

What all share (assay): protein-binding microarray (PBM); PBM: ~300 nM protein, 6 mM HEPES pH 7.8, 80 mM KCl, 0.5 mM EDTA, 0.5 mM EGTA, 6% glycerol, 35 ng/ul poly-dIdC, 1% milk, 1 h, room temperature; Ap Aiptasia and Nv Nematostella (sea anemones) / Co Capsaspora / Aq Amphimedon (sponge) / Dm Drosophila / Hu human; RHD is the Rel homology domain; high values mean tight binding
Holding throughout (settings): dsDNA, one strand shown

The target in one assay is T1, GST-Ap-NF-kB RHD (Exaiptasia pallida (Aiptasia), UniProt A0A913YAJ5 2-422).
T1 sequence: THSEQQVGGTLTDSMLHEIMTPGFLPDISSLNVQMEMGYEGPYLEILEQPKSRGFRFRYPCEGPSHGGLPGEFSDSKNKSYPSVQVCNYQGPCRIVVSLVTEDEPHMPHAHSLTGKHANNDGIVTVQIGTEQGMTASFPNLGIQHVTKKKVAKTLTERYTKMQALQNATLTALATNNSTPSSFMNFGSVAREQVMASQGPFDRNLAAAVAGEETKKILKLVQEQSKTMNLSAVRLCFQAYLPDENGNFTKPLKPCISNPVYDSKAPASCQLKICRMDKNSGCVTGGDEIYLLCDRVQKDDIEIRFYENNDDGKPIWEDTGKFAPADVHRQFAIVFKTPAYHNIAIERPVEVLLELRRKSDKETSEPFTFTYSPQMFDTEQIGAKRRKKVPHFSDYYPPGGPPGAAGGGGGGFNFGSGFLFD

In assay [1] the target is T2, GST-Nv-NF-kB (Cys allele) (Nematostella vectensis, UniProt E5G601 2-411).
T2 sequence: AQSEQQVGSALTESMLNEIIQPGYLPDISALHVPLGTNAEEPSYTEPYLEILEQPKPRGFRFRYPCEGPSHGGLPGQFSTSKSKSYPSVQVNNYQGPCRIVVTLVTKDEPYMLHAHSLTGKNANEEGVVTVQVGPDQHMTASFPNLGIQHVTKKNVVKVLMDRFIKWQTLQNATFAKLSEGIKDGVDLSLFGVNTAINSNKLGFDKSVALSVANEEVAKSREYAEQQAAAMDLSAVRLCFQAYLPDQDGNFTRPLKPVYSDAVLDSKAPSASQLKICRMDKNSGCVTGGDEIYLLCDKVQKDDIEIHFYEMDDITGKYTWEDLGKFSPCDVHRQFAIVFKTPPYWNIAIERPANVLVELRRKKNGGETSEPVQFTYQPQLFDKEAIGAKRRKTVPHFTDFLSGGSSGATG

In assay [2] the target is T3, GST-Nv-NF-kB (Ser allele) (Nematostella vectensis, UniProt A7UNT2 2-411).
T3 sequence: T2 sequence with Q21R, C66S, S207N, E215Q, V217A, E225K, A268E, D399E

The target in another assay is T4, GST-Co-NF-kB (Capsaspora owczarzaki, UniProt F1ARL5 200-546).
T4 sequence: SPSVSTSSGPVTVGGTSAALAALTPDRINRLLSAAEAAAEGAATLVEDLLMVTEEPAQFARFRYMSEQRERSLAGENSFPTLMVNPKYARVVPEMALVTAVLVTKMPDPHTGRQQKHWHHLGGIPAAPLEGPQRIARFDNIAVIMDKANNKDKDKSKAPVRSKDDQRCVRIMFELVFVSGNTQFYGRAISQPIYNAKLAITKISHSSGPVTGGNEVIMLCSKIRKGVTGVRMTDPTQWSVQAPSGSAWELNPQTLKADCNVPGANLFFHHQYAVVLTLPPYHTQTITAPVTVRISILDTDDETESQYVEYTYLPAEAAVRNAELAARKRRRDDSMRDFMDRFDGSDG

The next assay addresses T5, GST-Dm-Relish (Drosophila melanogaster, UniProt Q94527 99-473).
T5 sequence: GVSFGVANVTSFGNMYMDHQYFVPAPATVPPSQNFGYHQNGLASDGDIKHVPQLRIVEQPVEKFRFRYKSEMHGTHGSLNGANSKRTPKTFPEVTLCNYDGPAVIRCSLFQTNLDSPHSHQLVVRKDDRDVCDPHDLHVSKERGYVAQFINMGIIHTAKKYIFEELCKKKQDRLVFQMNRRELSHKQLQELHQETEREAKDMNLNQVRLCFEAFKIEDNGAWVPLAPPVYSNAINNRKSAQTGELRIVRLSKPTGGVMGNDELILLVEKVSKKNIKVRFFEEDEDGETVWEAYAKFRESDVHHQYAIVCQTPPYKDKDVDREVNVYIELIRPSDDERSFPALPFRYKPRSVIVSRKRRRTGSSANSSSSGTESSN

In the next assay the target is T6, GST-Aq-NF-kB (Amphimedon queenslandica, UniProt A9Y5G7 2-389).
T6 sequence: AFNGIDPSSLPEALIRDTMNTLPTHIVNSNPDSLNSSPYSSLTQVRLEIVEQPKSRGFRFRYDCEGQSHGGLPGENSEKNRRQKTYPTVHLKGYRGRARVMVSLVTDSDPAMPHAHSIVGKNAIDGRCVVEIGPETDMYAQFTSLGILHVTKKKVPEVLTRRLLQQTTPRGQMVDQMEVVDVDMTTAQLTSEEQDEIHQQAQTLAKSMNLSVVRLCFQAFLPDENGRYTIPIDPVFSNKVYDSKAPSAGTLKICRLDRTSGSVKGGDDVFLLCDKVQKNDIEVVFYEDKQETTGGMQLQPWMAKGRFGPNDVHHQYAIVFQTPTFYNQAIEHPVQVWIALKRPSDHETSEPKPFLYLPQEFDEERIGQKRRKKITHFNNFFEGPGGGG

A further assay addresses GST-Hu-p50 (Homo sapiens, UniProt P19838 7-356).

Where a chain is given by its changes, count along the chain named.

GST-Hu-p50, sequence (P19838 7-356): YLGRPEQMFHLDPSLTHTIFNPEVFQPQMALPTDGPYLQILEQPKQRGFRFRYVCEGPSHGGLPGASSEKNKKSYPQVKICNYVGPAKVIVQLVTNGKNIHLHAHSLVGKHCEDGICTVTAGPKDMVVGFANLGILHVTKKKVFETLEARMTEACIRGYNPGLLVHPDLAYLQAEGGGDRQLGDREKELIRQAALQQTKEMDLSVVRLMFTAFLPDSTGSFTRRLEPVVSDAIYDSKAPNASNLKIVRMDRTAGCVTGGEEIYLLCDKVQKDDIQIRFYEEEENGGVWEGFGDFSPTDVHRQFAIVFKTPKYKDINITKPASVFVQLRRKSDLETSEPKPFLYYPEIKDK

Consider “CCGATTAACATCAAAAATCCCCATGATGTTAATCGGGTCTTGATTCGCTTGACGCTGCTG”, for which the binding signal in the assay with GST-Ap-NF-kB RHD was 9.63 z-score; in assay [1], 10.8 z-score; in assay [2] it was 11.4 z-score; with GST-Co-NF-kB, 5.31 z-score; with GST-Dm-Relish it was 9.64 z-score; in the assay with GST-Aq-NF-kB, 7.92 z-score. The binding signal with GST-Hu-p50 stood at 7.94 z-score.
“CCGATTAACATCAAAAACCCCCATGATGTTAATCGGGTCTTGATTCGCTTGACGCTGCTG”: the binding signal worked out at 9.51 z-score in the assay with GST-Ap-NF-kB RHD; 8.21 z-score in assay [1]; 9 z-score in assay [2]; 3.93 z-score with GST-Co-NF-kB; 9.82 z-score in the assay with GST-Dm-Relish; 7.68 z-score with GST-Aq-NF-kB. In the assay with GST-Hu-p50, this sequence yielded a binding signal of 7.91 z-score.
“CCGATTAACATCAATCTTTCCCCTGATGTTAATCGGGTCTTGATTCGCTTGACGCTGCTG”: the binding signal with GST-Ap-NF-kB RHD stood at 5.5 z-score; in assay [1], 7.61 z-score; in assay [2], 8.93 z-score; with GST-Co-NF-kB it was 8.32 z-score; with GST-Dm-Relish, 3.33 z-score; with GST-Aq-NF-kB it was 5.91 z-score. This sequence also showed a binding signal with GST-Hu-p50 of 5.41 z-score.
For “CCGATTAACATCAAGAAAACCCCTGATGTTAATCGGGTCTTGATTCGCTTGACGCTGCTG”, the binding signal with GST-Ap-NF-kB RHD was 6.98 z-score; in assay [1], 7.2 z-score; in assay [2] it was 6.87 z-score; with GST-Co-NF-kB, 2.44 z-score; in the assay with GST-Dm-Relish, 7.76 z-score; with GST-Aq-NF-kB, 6.52 z-score. For the same sequence, the binding signal in the assay with GST-Hu-p50 is 6.8 z-score.
On to “CCGATTAACATCACGGCATTCCCTGATGTTAATCGGGTCTTGATTCGCTTGACGCTGCTG”, for which the binding signal with GST-Ap-NF-kB RHD is 2 z-score; in assay [1] it was 2.64 z-score; in assay [2], 2.35 z-score; with GST-Co-NF-kB, 1.73 z-score; with GST-Dm-Relish it was 2.31 z-score; in the assay with GST-Aq-NF-kB it was 3.81 z-score. Moreover, the binding signal with GST-Hu-p50 is 1.4 z-score.
Take “CCGATTAACATCAGGGTAAGTACTGATGTTAATCGGGTCTTGATTCGCTTGACGCTGCTG”: the binding signal with GST-Ap-NF-kB RHD amounted to 2.48 z-score; in assay [1] it was 3.05 z-score; in assay [2] it was 2.93 z-score; in the assay with GST-Co-NF-kB, 1.85 z-score; in the assay with GST-Dm-Relish it was 7.08 z-score; with GST-Aq-NF-kB, 5.82 z-score. In the assay with GST-Hu-p50, this sequence came in with a binding signal of 2.3 z-score.
As to “CCGATTAACATCAGGGGAAAACATGATGTTAATCGGGTCTTGATTCGCTTGACGCTGCTG”, the binding signal in the assay with GST-Ap-NF-kB RHD was found to be 6.62 z-score; in assay [1], 7.81 z-score; in assay [2] it was 9.93 z-score; with GST-Co-NF-kB, 8.6 z-score; in the assay with GST-Dm-Relish it was 5.04 z-score; with GST-Aq-NF-kB it was 6.17 z-score. This sequence also returned a binding signal with GST-Hu-p50 of 6.18 z-score.
Take “CCGATTAACATCAAATCCCCCCATGATGTTAATCGGGTCTTGATTCGCTTGACGCTGCTG”: the binding signal in the assay with GST-Ap-NF-kB RHD stood at 7.89 z-score; in assay [1] it was 6.31 z-score; in assay [2] it was 6.65 z-score; in the assay with GST-Co-NF-kB, 7.39 z-score; in the assay with GST-Dm-Relish it was 7.66 z-score; in the assay with GST-Aq-NF-kB it was 6.36 z-score. This sequence yielded a binding signal in the assay with GST-Hu-p50 of 6.55 z-score.
For “CCGATTAACATCAGGGGGTAAGATGATGTTAATCGGGTCTTGATTCGCTTGACGCTGCTG”, the binding signal with GST-Ap-NF-kB RHD is 3.96 z-score; in assay [1], 3.13 z-score; in assay [2], 3.97 z-score; with GST-Co-NF-kB, 5.47 z-score; with GST-Dm-Relish, 1.62 z-score; with GST-Aq-NF-kB it was 3.34 z-score. This sequence also had a binding signal with GST-Hu-p50 of 3.07 z-score.
With “CCGATTAACATCAAAAATCCCACTGATGTTAATCGGGTCTTGATTCGCTTGACGCTGCTG”, the binding signal in the assay with GST-Ap-NF-kB RHD was 3.51 z-score; in assay [1] it was 3.55 z-score; in assay [2], 2.95 z-score; with GST-Co-NF-kB, 1.65 z-score; in the assay with GST-Dm-Relish it was 7.7 z-score; in the assay with GST-Aq-NF-kB it was 3.87 z-score. Moreover, in the assay with GST-Hu-p50, the binding signal was 3.73 z-score.
Take “CCGATTAACATCAAAGTCCCGGGTGATGTTAATCGGGTCTTGATTCGCTTGACGCTGCTG”: the binding signal in the assay with GST-Ap-NF-kB RHD worked out at 4.32 z-score; in assay [1], 3.61 z-score; in assay [2] it was 3.64 z-score; in the assay with GST-Co-NF-kB, 1.85 z-score; in the assay with GST-Dm-Relish, 4.38 z-score; with GST-Aq-NF-kB, 3.49 z-score. In addition, the binding signal with GST-Hu-p50 is 3.83 z-score.
In the case of “CCGATTAACATCAAAATTACCCCTGATGTTAATCGGGTCTTGATTCGCTTGACGCTGCTG”, the binding signal with GST-Ap-NF-kB RHD came out at 4.94 z-score; in assay [1] it was 6.27 z-score; in assay [2], 7.21 z-score; in the assay with GST-Co-NF-kB, 7.33 z-score; with GST-Dm-Relish, 5.24 z-score; with GST-Aq-NF-kB, 6.34 z-score. Besides, the binding signal in the assay with GST-Hu-p50 was 5.3 z-score.
On to “CCGATTAACATCAAGGGTATTCCTGATGTTAATCGGGTCTTGATTCGCTTGACGCTGCTG”, for which the binding signal with GST-Ap-NF-kB RHD is 5.29 z-score; in assay [1], 5.81 z-score; in assay [2], 4.65 z-score; with GST-Co-NF-kB it was 1.17 z-score; with GST-Dm-Relish, 7.04 z-score; with GST-Aq-NF-kB, 5.86 z-score. The sequence further had a binding signal with GST-Hu-p50 of 4.55 z-score.
